This is an account of results in PubChem BioAssay (NCATS).

Records with an inconclusive call do not appear. Activity calls are given as the source filed them. The call rests on the fitted dose curve; in most records, active means well fitted inhibition curve with a large enough effect; inconclusive means small, poorly fitted or top-dose-only effect; inactive means flat fitted curve, though single readings scatter.
On the % scale 0 is the no-effect control and ±100 the full control effect; potency means the concentration at half of the fitted maximal effect.

One assay relates to HaCat. As to the kind of experiment: Cytotoxic Profiling of Annotated Libraries Using Quantitative High-Throughput Screening (AID 1296008). Further: nearly all actives have a fitted effect of over 60% in size. As to conditions: Five cell lines viability, CellTiter-Glo ATP luminescence, 48-72 h; max response: active compounds read low. Summed up:
(§1)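 Cells exposed to compounds for 48 or 72 hr at 37 degrees Celsius. Viability read as ATP-coupled luminescence with CellTiter-Glo after 10 min at room temperature.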
(In general: Cellular ATP, detected with luciferase, serves as a proxy for viable cell number.)
With `Fc1ccc(-c2cncc(CN3CCN(c4cccc5c4OCCO5)CC3)c2)cc1`, the molecule was called inactive.
In the case of `C/C=C(\C)C(=O)O[C@H]1C[C@](C)(O)[C@H]2CC=C(C)[C@H]2[C@@H]2OC(=O)[C@H](C)[C@H]21`, the max response is 2.74% (inactive).
`COc1cc2ncnc(Nc3cccc(I)c3)c2cc1OC`: the Potency was 4.61 µM (active).
As for `COc1cc(C(=O)NCC2(N(C)C)CCCC2)cc(OC)c1OCc1ccccc1`, the max response was 3.73% (inactive).

The next assay deals with KB-3-1. Described as above. The note with it: Five cell lines viability, CellTiter-Glo ATP luminescence, 48-72 h; max response: active compounds read low. In outline:
as §1
As for `C=C1[C@@H](OC(C)=O)CC[C@@]2(C)[C@@H](OC(C)=O)[C@H](OC(C)=O)C3=C(C)C[C@H](OC(=O)C(C)CC)[C@@H]([C@@H](OC(C)=O)[C@H]12)C3(C)C` (stereo partly specified), the Potency was 2.43 µM (active).
Take `S=C(c1ccc(-c2ccc(Cl)c(Cl)c2)o1)N1CCCCC1`: the max response is 6.89% (inactive).
For the molecule `CC(CCC1(O)OC2CC3C4CC=C5C[C@@H](O[C@@H]6O[C@H](CO)[C@@H](O[C@@H]7O[C@@H](C)[C@H](O)[C@@H](O)[C@H]7O)[C@H](O)[C@H]6O[C@@H]6O[C@@H](C)[C@H](O)[C@@H](O)[C@H]6O)CC[C@]5(C)C4CC[C@]3(C)[C@@]2(O)[C@@H]1C)CO[C@@H]1O[C@H](CO)[C@@H](O)[C@H](O)[C@H]1O` (stereo partly specified), the result was inactive.
In the case of `Cc1ccc(N2CCN(S(=O)(=O)N3CCCCC3)CC2)c(C)c1`, the max response is -2.41% (inactive).
As for `O=C(Nc1ncc([N+](=O)[O-])s1)c1ccccc1O`, the Potency is 8.2 µM (active).
On to `O=C(NCc1cccs1)c1cc2nc(-c3ccco3)cc(C(F)(F)Cl)n2n1`, for which the max response was 3.07% (inactive).
Consider `COc1ccc(-n2c(SCCCN3C(=O)c4cccc5cccc(c45)C3=O)nnc2-c2ccncc2)cc1`, for which the max response is -1.97% (inactive).
